# Experimental data published in PubChem BioAssay (NCATS).
# Inconclusive results are not listed. Values without a mark were called inactive. Activity calls are given as the source filed them. The call rests on the fitted dose curve; in most records, active means well fitted cell-killing curve with a large enough effect; inconclusive means small, poorly fitted or top-dose-only effect, or effect the other way; inactive means no such curve, though single readings can be large or run the other way.
# Experiment: Quantitative High-Throughput drug screen in 47 multiple myeloma cell lines against the NCATS MIPE library collection: MM1R_ATCC cell viability assay (AID 1918981); further: nearly all actives have a fitted effect of over 35% in size
# Conditions: MM1R multiple myeloma cells, CellTiter-Glo viability, 48 h; series mostly up to 45.8 µM; viability (% of control): at the top concentration
# Description: PI: Beverly A. Mock Ph.D.
# Laboratory of Cancer Biology and Genetics,
# Center for Cancer Research, National Cancer Institute,
# National Institute of Health, Bethesda, Maryland
# Drug resistance and disease progression are common in multiple myeloma (MM) patients, underscoring the need for new therapeutic combinations. […] We hypothesized that effective combinations would reduce MYC expression and enhance p16 activity. […] These preclinical data identify potentially useful drug combinations for evaluation in drug-resistant MM and reveal potential mechanisms of combined drug sensitivity.
# Described herein is the primary MIPE qHTS used to cherrypick compounds. Validated compounds were then further tested for potential synergistic activiy.
# [1] Peat TJ, Gaikwad SM, Dubois W, Gyabaah-Kessie N, Zhang S, Gorjifard S, Phyo Z, Andres M, Hughitt VK, Simpson RM, Miller MA, Girvin AT, Taylor A, Williams D, D'Antonio N, Zhang Y, Rajagopalan A, Flietner E, Wilson K, Zhang X, Shinn P, Klumpp-Thomas C, McKnight C, Itkin Z, Chen L, Kazandijian D, Zhang J, Michalowski AM, Simmons JK, Keats J, Thomas CJ, Mock BA. Drug combinations identified by high-throughput screening promote cell cycle transition and upregulate Smad pathways in myeloma. Cancer Lett. 2023 Aug 1;568:216284. doi: 10.1016/j.canlet.2023.216284. Epub 2023 Jun 24. PMID: 37356470; PMCID: PMC10408729.
# SEQUENCE No. (e.g., 1, 2, 3, etc.); […] (e.g., Cells, Incubation, Reagent, etc.); VALUE and DESCRIPTION.
# 1; Cells; 5 uL; white, solid bottom 1536-well Greiner assay plate.
# 2; Compounds; 23 nL; Kalypsis pin tool (Wako USA) equipped with a 1536-well pin head to transfer to the assay plates.
# 3; Incubation; 48 hours; 37C incubation.
# 4; Reagent;5uL; CellTiter Glo (Promega).
# 5; Detector; 425V; Luminescence; Viewlux PerkinElmer.
# NOTES (numbers refer to Sequence numbers above)
# 1. The cell-based screening methods employed in this study were like those previously published. Briefly, the corresponding myeloma cell lines were screened in 1,536-well plates with 500 cells, 5-uL per well for inhibition of cell viability (assessed by measuring ATP levels with CellTiterGlo).
# 2. NCATS MIPE 4.0 library of approved and investigational drugs were added using the Kalypsis pin tool. Wells treated with DMSO only for 100% viability and media only for 0% viability were used as controls.
# 3. The assay plates were covered and incubated for 48 hours in a 37C, 5% CO2 incubator with controlled humidity.
# 4. After 48 hours, CellTilter-GloTM luminescent substrate mix (Promega) reagent was added to the assay plate and plates we incubated for 5 min at room temperature.
# 5. Signal was measured as median relative luminescence units on a ViewLux (PerkinElmer) multiplate reader.
# [1] Heske CM, Davis MI, Baumgart JT, Wilson K, Gormally MV, Chen L, Zhang X, Ceribelli M, Duveau DY, Guha R, Ferrer M, Arnaldez FI, Ji J, Tran HL, Zhang Y, Mendoza A, Helman LJ, Thomas CJ. Matrix Screen Identifies Synergistic Combination of PARP Inhibitors and Nicotinamide Phosphoribosyltransferase (NAMPT) Inhibitors in Ewing Sarcoma. Clin Cancer Res. 2017 Dec 1;23(23):7301-7311. doi: 10.1158/1078-0432.CCR-17-1121. Epub 2017 Sep 12. PMID: 28899971; PMCID: PMC6636827.
# Potency means the concentration at half of the fitted maximal effect.
Compound,Potency,viability (% of control)
COC(=O)C1=CO[C@@H](O)[C@@H]2C(CO)=CC[C@@H]12,18.7 µM (active),
C[C@@H]1CCN(C(=O)CC#N)C[C@H]1N(C)c1ncnc2[nH]ccc12,,93%
COc1cc2ncnc(-n3nc(-c4ccccn4)nc3N)c2cc1OC,18.7 µM (active),
CC#CCn1c(N2CCC[C@@H](N)C2)nc2c1c(=O)n(Cc1nc(C)c3ccccc3n1)c(=O)n2C,,103%
CNC(=O)c1ccc2cc(C3(O)CCn4cncc43)ccc2c1 (stereo not given),,105%
O=C(NCc1ccccc1)c1csc(Nc2ccncn2)n1,14.8 µM (active),
C[N+](C)(C)CC(=O)O,,111%
O=C(CCCCCCC(=O)Nc1ccccc1)NO,2.09 µM (active),
O=C(Nc1c(Cl)cncc1Cl)c1ccc(OC(F)F)c(OCC2CC2)c1,,135%
O=C(NOCC(O)CO)c1cc(Br)c(F)c(F)c1Nc1ccc(I)cc1F (stereo not given),,89.8%
COc1ccc(-c2cc(=O)c3c(O)cc(O)cc3o2)cc1O,16.6 µM (active),
N#Cc1ccc(NC(=O)Nc2ccccc2Br)c2n[nH]nc12,,113%
C=C1C(=O)[C@@]23C(CC[C@@H]1[C@H]2O)[C@@]12CO[C@]3(O)[C@@H](O)[C@@H]1C(C)(C)CC[C@@H]2O (stereo not given in full),1.48 µM (active),
NC(CO)(CO)CCc1ccc(Sc2cccc(OCc3ccccc3)c2)cc1Cl,10.5 µM (active),
C[C@]12CC[C@@H]3c4ccc(O)cc4CC[C@H]3[C@H]1C[C@@H](O)[C@H]2O,,106%
Nc1ncnc2c1nc(Cl)n2[C@@H]1O[C@H](CO)[C@@H](O)[C@@H]1O,0.935 µM (active),
COc1cccc([C@@H](C)NCCCc2ccccc2Cl)c1,,121%
C=C1C(=O)OC2C=C(C)CCC=C(C)CCC12 (stereo not given),23.5 µM (active),
CCN(CC)CCOc1ccc(C(=C(Cl)c2ccccc2)c2ccccc2)cc1,,110%
Nc1nc(F)nc2c1ncn2[C@@H]1O[C@H](COP(=O)(O)O)[C@@H](O)[C@H]1O,18.7 µM (active),

Compound,Potency,viability (% of control)
Clc1ccc(-c2nc3sccn3c2C=NOCc2ccc(Cl)c(Cl)c2)cc1,,113%
CO[C@@H](C(=O)N1Cc2[nH]nc(NC(=O)c3ccc(N4CCN(C)CC4)cc3)c2C1)c1ccccc1,20.9 µM (active),
Cc1ccc(F)c(NC(=O)Nc2ccc(-c3cccc4[nH]nc(N)c34)cc2)c1,23.5 µM (active),
O=C1c2ccccc2-[n+]2ccc3c([nH]c4ccccc43)c21,2.09 µM (active),
Cc1nc(N)sc1-c1ccnc(Nc2ccc(N3CCOCC3)cc2)n1,10.5 µM (active),
O=C(Nc1cc(Cl)cc2c1[nH]c1cnccc12)c1cccnc1,1.87 µM (active),
O=C(O)C(O)Cc1ccc(O)c(O)c1 (stereo not given),20.9 µM (active),
CO[C@H]1C[C@@H]2CC[C@@H](C)[C@@](O)(O2)C(=O)C(=O)N2CCCC[C@@H]2C(=O)O[C@H]([C@@H](C)C[C@@H]2CC[C@H](O)[C@H](OC)C2)CC(=O)[C@H](C)C=C(C)[C@@H](O)[C@@H](OC)C(=O)[C@H](C)C[C@H](C)C=CC=CC=C1C,,48.7%
CCCCCNC(=O)N1CCC(CN(Cc2ccc(Cl)cc2)Cc2ccc([N+](=O)[O-])s2)C1 (stereo not given),14.8 µM (active),
CCn1cc(C(=O)O)c(=O)c2ccc(C)nc21,,117%
CN(C)CCC=C1c2ccccc2COc2ccc(CC(=O)O)cc21,,115%
CC[C@]1(O)C[C@@H]2CN(CCc3c([nH]c4ccccc34)[C@@](C(=O)OC)(c3cc4c(cc3OC)N(C=O)[C@@H]3C45CCN4CC=C[C@](CC)([C@H]45)[C@@H](OC(C)=O)[C@]3(O)C(=O)OC)C2)C1 (stereo not given in full),20.9 µM (active),
COc1ccc2cccc(CCNC(C)=O)c2c1,,109%
Cc1ccc([C@@H]2O[C@H](CO)[C@@H](O)[C@H](O)[C@@H]2O)cc1Cc1ccc(-c2ccc(F)cc2)s1,18.7 µM (active),
COC[C@@H](c1ccc(C(F)(F)F)cc1)N1CCN(C2(C)CCN(C(=O)c3c(C)ncnc3C)CC2)C[C@H]1C,,104%
CC(C)(C)COc1ccc(-n2cc(C(=O)O)cn2)cc1C#N,,106%
NC(=O)[C@@H](CCC(F)(F)F)N(Cc1ccc(-c2ncon2)cc1F)S(=O)(=O)c1ccc(Cl)cc1,,97%
Cc1nnc(C(C)C)n1C1C[C@H]2CC[C@@H](C1)N2CC[C@H](NC(=O)C1CCC(F)(F)CC1)c1ccccc1 (stereo not given in full),,112%
Cn1c(N2CCCCS2(=O)=O)nc(C(=O)NCc2ccc(F)cc2)c(O)c1=O,,116%
CC[C@@]1(O)C[C@H](O[C@H]2C[C@H](N(C)C)[C@H](O[C@H]3C[C@H](O)[C@H](O[C@H]4CCC(=O)[C@H](C)O4)[C@H](C)O3)[C@H](C)O2)c2c(cc3c(c2O)C(=O)c2c(O)cccc2C3=O)[C@@H]1C(=O)OC,0.209 µM (active),
